# A selection: hits, their analogues and other compounds. The true share with any hit is near 9.9%.
# ALDH1A1 block: ALDH1A1 (human) enzyme inhibition. P00352. Potency, µM (doses to about 75.3 µM), most hits filed as inhibitors. Purified ALDH1A1, NADH fluorescence, propionaldehyde substrate. 7.3% of 220,000 active. AID 1030
# KDM4E inh: blocks human JMJD2E demethylase activity; B2RXH2; JMJD2E catalytic domain, FDH-coupled NADH fluorescence (FDH is formaldehyde dehydrogenase); Potency, µM (doses to about 57.1 µM), usual class: inhibitors; 1.6% of 230,000 active; AID 2147; further: nearly all actives have a fitted effect of over 50% in size
# Target sequence (B2RXH2 1-337 limits assumed): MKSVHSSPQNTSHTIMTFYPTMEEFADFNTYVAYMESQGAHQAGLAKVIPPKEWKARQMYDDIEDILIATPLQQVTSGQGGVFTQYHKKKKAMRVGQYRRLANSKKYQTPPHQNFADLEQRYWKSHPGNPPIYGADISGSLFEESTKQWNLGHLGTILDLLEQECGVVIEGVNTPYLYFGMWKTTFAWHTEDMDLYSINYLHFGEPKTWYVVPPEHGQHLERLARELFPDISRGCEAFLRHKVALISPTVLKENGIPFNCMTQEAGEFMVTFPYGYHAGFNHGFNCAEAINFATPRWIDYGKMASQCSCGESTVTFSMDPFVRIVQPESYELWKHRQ
# HPGD inh: blocks human HPGD enzyme activity; P15428; purified HPGD, NADH fluorescence kinetic, PGE2 substrate; Potency, µM, actives largely listed as inhibitors; 4.3% of 150,000 active
#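 20 nM HPGD preincubated 15 min at room temperature with compound in 50 mM Tris-HCl pH 8, 0.01% Tween 20. Started with 1 mM NAD+ and 30 uM prostaglandin E2; NADH fluorescence (360/450 nm) read 5 times over 30-s intervals, last minus first.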
# Tau fibril ThT: inhibitors of human tau fibril formation, thioflavin T binding; recombinant tau K18 P301L, heparin-induced fibrillization, ThT fluorescence; Potency, µM (highest dose often 57.4 µM), usual class: inhibitors; 2.1% of 270,000 active; P10636; active means well fitted curve in the direction sought with a large enough effect; inconclusive means small, poorly fitted or top-dose-only effect, or another doubt; inactive means no such curve, though single readings can be large; an effect the other way counts as inactive or inconclusive; further: nearly all actives have a fitted effect of over 55% in size
# Target sequence (P10636 561-689 P618L limits assumed): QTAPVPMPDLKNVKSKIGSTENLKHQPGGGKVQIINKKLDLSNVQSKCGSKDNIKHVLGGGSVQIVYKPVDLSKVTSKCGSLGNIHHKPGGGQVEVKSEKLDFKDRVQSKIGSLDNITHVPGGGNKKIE
#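 Tau K18 P301L fragment (15 uM unlabeled plus 0.24 uM Alexa 594-labeled) in 100 mM sodium acetate pH 7 with compound, fibrillization induced by 20 uM heparin for 6 hr at 37 C. Thioflavin T (30 uM) added, fluorescence read after 1 hr (ex 450, em 510 nm).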
# Tau FP inhib: blocks human tau fibril formation measured by polarization. K18 P301L tau heparin fibrillization, Alexa594 FP, 6 h. 0.39% of 280,000 active. AID 1468. Potency, µM (series often up to 57.7 µM), hits mostly inhibitors. P10636; active means well fitted curve in the direction sought with a large enough effect; inconclusive means small, poorly fitted or top-dose-only effect, or another doubt; inactive means no such curve, though single readings can be large; an effect the other way counts as inactive or inconclusive; further: nearly all actives have a fitted effect of over 55% in size
#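 FP of Alexa 594-tau after heparin (20 uM) induction. Substrate: human K18 P301L, 15 uM unlabeled, 0.24 uM labeled. Buffer 100 mM sodium acetate pH 7. 6 hr, 37 C.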
# Tau fluor cs: counter-screen for tau fibril formation inhibitors | 0.93% of 280,000 active | tau K18 P301L Alexa594 fluorescence, heparin fibrillization | Potency, µM (doses to about 57.7 µM); active means well fitted curve in the direction sought with a large enough effect; inconclusive means small, poorly fitted or top-dose-only effect, or another doubt; inactive means no such curve, though single readings can be large; an effect the other way counts as inactive or inconclusive; further: nearly all actives have a fitted effect of over 55% in size
#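 Human tau K18 P301L (15 uM unlabeled, 0.24 uM Alexa 594-labeled) in 100 mM sodium acetate pH 7 with 20 uM heparin, 6 hr at 37 C. ThT 30 uM added, 1 hr ambient; Alexa 594 FP and total fluorescence read at 555/632 nm.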
# A number is an active result; - = inactive; ? = inconclusive; . = not tested or not shown; [ ] = another dose, or the depositor's remark. Unless noted, the call rests on the fitted dose curve; in most records, active means well fitted inhibition curve with a large enough effect (not every such curve was filed as active); inconclusive means small, poorly fitted or top-dose-only effect, or another doubt; inactive means no such curve, though single readings can be large or run the other way.
SMILES,ALDH1A1 block,KDM4E inh,HPGD inh,Tau fibril ThT,Tau FP inhib,Tau fluor cs
CCOC(=O)c1c(C)[nH]c(C(=O)N2CCN(c3ccc(OC)cc3)CC2)c1C,-,-,.,-,-,-
O=C1CC(C(=O)N(c2cccc(F)c2)C(C(=O)NC2CCCC2)c2ccccn2)CS1 (stereo not given),10µM,-,-,-,-,-
c1ccc(CN2CCN(c3nc4ccccc4n4cnnc34)CC2)cc1,-,-,14.1µM,-,-,-
Cc1c(C(=O)OCC(C)C)[nH]c2c1C(=O)CC(c1ccco1)C2 (stereo not given),11µM,-,-,?,-,-
CC(C)CNc1cc(NC2CCCCC2)c2c3c(onc13)-c1ccccc1C2=O,.,.,.,?,-,?
COc1ccc(NC(=O)c2cc(C)nc3c2c(C)nn3-c2ccc(C)cc2)cc1OC,.,.,.,-,-,?
CC(=O)Nc1ccc(S(=O)(=O)NCC(=O)OCC(=O)N2CCCc3ccccc32)cc1,-,-,-,-,-,-
O=C1CC(SCc2nc3ccccc3[nH]2)C(=O)N1c1ccc(F)c(Cl)c1 (stereo not given),5µM,?,22µM,?,-,-
CCn1c(SCC(=O)NC(=O)NCc2ccco2)nc2sc(C)c(C)c2c1=O,8.9µM,-,?,?,?,-
O=C1CSC(=Nc2ccccc2)N1Cc1ccccc1,-,-,.,-,-,-
COCCNC(=O)C1=CC(c2ccc3c(c2)OCO3)=NS(=O)(=O)N1C,.,.,.,-,-,-
O=C(C1CCCN(Cc2ccccc2Br)C1)N1CCCCC1 (stereo not given),-,-,25µM,-,-,-
O=C(O)CSC(=S)N1CCCC1,.,-,.,-,-,-
CCC(C)NC(=O)COC(=O)c1csc2c1CCCC2 (stereo not given),-,-,25.1µM,-,-,-
O=C(CNC(=O)Cc1ccccc1)N=Nc1c(O)n(Cc2ccc3c(c2)OCO3)c2ccccc12,4µM,-,.,?,-,-
CCC(=O)Nc1ccc(NC(=O)CSc2nnnn2-c2ccc3c(c2)OCCO3)cc1,-,-,.,-,-,-
COc1ccc(S(=O)(=O)N[C@H](C(=O)N2CC[C@@]3(O)CCCC[C@H]3C2)c2ccccc2)cc1,13µM,-,-,-,-,-
O=C(c1cccc(F)c1)N1CCC2(CC1)CN(c1ccccc1)C2,?,.,-,.,.,.
CC(=O)N1CCCc2cc(S(=O)(=O)N(CCN(C)C)Cc3ccccc3)ccc21,.,.,.,-,-,-
CCC(=O)Nc1ccc(NC(=O)CSc2nc3cc4c(cc3cc2C)CCC4)cc1,11µM,-,-,-,?,-
CCOC(=O)c1ccc(NC(=O)COC(=O)c2cccc(Oc3ccccc3)c2)cc1,-,-,-,-,?,?
COc1cc(/C=C(/C#N)C(=O)Nc2ccccc2)ccc1OCc1ccc(C(=O)O)cc1,22.4µM,-,.,?,-,-
Cc1occc(=O)c1O,-,16µM,-,-,-,-
COc1ccc(C(=O)N/N=C/c2ccc(OC)c(CSc3ccccn3)c2)cc1,?,?,32µM,?,?,?
COc1ccccc1Nc1ccc(C(=O)NC2CCCCC2)cn1,-,-,15.8µM,-,-,-
SMILES,ALDH1A1 block,KDM4E inh,HPGD inh,Tau fibril ThT,Tau FP inhib,Tau fluor cs
CNc1ncncc1-c1ccccc1C,-,.,.,.,.,.
CCCc1cc(=O)[nH]c(SCc2cc(=O)oc3cc(C)c(C(C)C)cc23)n1,?,?,15.8µM,?,-,-
CSc1ccccc1NC(=O)CN(C)CC(=O)Nc1cc(C)ccc1C,-,-,-,-,?,-
O=C(CCN1CCN(CC(=O)Nc2ccccc2Cl)CC1)Nc1ccccc1F,-,-,-,-,-,-
N#CCCn1c(=S)[nH]c2ccccc21,?,-,14.1µM,-,-,-
COc1ccc(-c2cc(=O)c3ccc(O)cc3o2)cc1,-,-,-,-,-,-
COC/C=C/C1=CC2=CC(=O)C(C)(OC(=O)c3cnc4ccccc4n3)C(=O)C2=CN1Cc1ccc2c(c1)OCO2 (stereo not given),?,-[11.4 µM],-,?,-[11.6 µM],-[11.6 µM]
Cc1cccc(OCCN2C(=O)C(=O)c3cccc(C)c32)c1,0.16µM,-,-,-,-,-
Cc1ccc(NCCC(=O)c2ccccc2)cc1Cl,3.16µM,-,.,-,?,-
COc1ccc(Nc2ccc(Nc3ccc(OC)cc3)nn2)cc1,-,-,.,?,-,-
O=c1c2ccccc2nc(-c2ccccc2)n1Cc1ccc(Cl)cc1,6.31µM,-,-,-,-,-
CS(=O)(=O)Nc1ccc(Nc2c3ccccc3nc3ccccc23)cc1,-[13.5 µM],.,-,.,.,.
Oc1ccc(CNc2ccccc2F)c2cccnc12,8.91µM,7.94µM,-,?,-,-
Cc1cnc(CNc2ncnc3ccc(-c4ccccc4C(F)(F)F)cc23)cn1,-,.,.,.,.,.
CCOC(=O)c1cc(-c2ccccc2)n(CCCC(=O)Nc2ccc(C)c(Cl)c2)c1C,.,.,.,-,-,?
COc1ccc(C(=O)NNc2ncnc3c2cnn3-c2ccccc2)cc1,.,.,.,-,-,-
CN(C)c1ccc(NC(=O)c2ccc(COc3cccc(Cl)c3)o2)cc1,?,-,-,11µM,?,?
CCOC(=O)c1sc(N(Cc2ccccc2)C(=O)COC(=O)c2ccc(O)cc2)nc1C,14µM,-,?,-,14µM,?
Cc1ccc(S(=O)(=O)N/N=C2/CC(=O)CC(C)(C)C2)cc1[N+](=O)[O-],.,-,.,-,-,-
Cc1oc2ncnc(N3CCCCC3)c2c1C(=O)NCC1CCN(Cc2cccc(F)c2)CC1,.,.,.,-,-,-
COc1ccc(C(c2c(O)nc(SC)n(C)c2=O)c2c(O)nc(SC)n(C)c2=O)cc1O,14.1µM,-,-,?,?,-
O=C(NCCCCNC(=O)c1ccc(Cl)s1)c1ccc(Cl)s1,-,-,-,-,-,-
Cc1nc(NC(=O)c2ccccc2)sc1-c1csc(Nc2ccc(C(=O)O)cc2)n1,.,-,.,.,-,?
CC1CCN(c2cc(N3CCOCC3)c([N+](=O)[O-])cc2F)CC1,-,-,-,?,-,?
COC(=O)Cn1cnc2c(nnn2Cc2ccc(Cl)cc2)c1=O,-,-,-,-,-,-
CCOC(=O)CSC1=C(C#N)C(c2ccccc2)C(C(C)=O)=C(C)N1 (stereo not given),32µM,-,-,-,-,-
O=C(CCl)NCc1cc(-c2ccc(Cl)cc2)no1,22µM,-,.,-,-,-

# Bioassay records deposited in PubChem by National Center for Advancing Translational Sciences (NCATS).
